GLP-1R inv ag = inverse agonists of human GLP-1 receptor. 1.6% of 410,000 active. P43220. Potency, µM (highest dose often 38.3 µM), for inactives: top-dose activity change, negative = inhibition, hits mostly inhibitors. HEK293 GLP-1R CRE-luciferase, luminescence, 24 h; GLP-1R form is constitutively active; note: % is set by controls: 0 for no effect and ±100 for the full control effect; nearly all actives have a fitted effect of over 55% in size
Target sequence (P43220 whole entry, looked up): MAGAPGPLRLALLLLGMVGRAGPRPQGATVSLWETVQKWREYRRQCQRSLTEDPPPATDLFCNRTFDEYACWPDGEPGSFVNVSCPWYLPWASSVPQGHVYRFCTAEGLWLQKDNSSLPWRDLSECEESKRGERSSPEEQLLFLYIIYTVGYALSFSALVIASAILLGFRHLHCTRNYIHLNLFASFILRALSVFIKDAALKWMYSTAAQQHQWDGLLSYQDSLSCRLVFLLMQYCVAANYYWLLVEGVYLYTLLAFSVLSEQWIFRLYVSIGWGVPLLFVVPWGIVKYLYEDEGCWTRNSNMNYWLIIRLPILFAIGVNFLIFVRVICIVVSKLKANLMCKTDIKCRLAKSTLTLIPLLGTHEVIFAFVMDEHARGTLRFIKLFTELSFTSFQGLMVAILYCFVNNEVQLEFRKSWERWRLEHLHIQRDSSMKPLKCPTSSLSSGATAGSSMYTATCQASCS
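qHTS in 1536-well format: reporter HEK293 cells expressing constitutive GLP-1R activity in DMEM + 10% Nu serum, 24 hr with compounds at 37 deg C, luminescence read after 12 min with detection reagent.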
HEK293 tox = cytotoxicity in counter-screen for GLP-1R inverse agonists; HEK293 cAMP-luciferase reporter cells, luminescence, 24 h; Potency, µM (series often up to 38.3 µM), inactives show top-dose activity change, negative = inhibition, most hits filed as inhibitors; 0.13% of 410,000 active; AID 624418;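 note: loss of luciferase light is scored as toxicity; % is set by controls: 0 for no effect and ±100 for the full control effect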
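MLSMR compounds, 24 hr on cells at 37 deg C/5% CO2; luminescence after luciferase reagent (12 min RT). Inhibition counted as the undesired cytotoxic outcome.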
BRCA1 expr up = increases BRCA1 expression. MCF7-BRCA1-FFLuc reporter, luminescence, 48 h; response scale: scaled: vehicle 0%, 10 µM genistein 100%. Potency, µM (titrated, usually from 46.1 µM), inactives show at the highest dose activation, actives largely listed as activators. 1.1% of 380,000 active; note: nearly all actives have a fitted effect of over 80% in size
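MCF7-BRCA1-FFLuc, 2000 cells/well; 2 h attach, 37 °C/5% CO2; compound 48 h; luciferase substrate 15 min; luminescence end-point. Norm. to genistein 10 microM max activation and DMSO; concentration-response curves fitted.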
GLP-1R agonist = agonists of human GLP-1 receptor; P43220; HEK293 GLP-1R CRE-luciferase, luminescence, 4-6 h; cells express a hypersensitive GLP-1R form; Potency, µM (titrated, usually from 45.6 µM), without a hit: at the top dose activation, most hits filed as activators; 0.007% of 380,000 active; AID 624172; note: % of control where 0% means no effect
* marks the source's active call; other numbers are inactive results; u = inconclusive; x = no result shown; [ ] = dose if it differs, or a comment. Hits are enriched below; roughly 2.6% of the tested compounds scored in any of these assays. Calls come from the whole dose curve; as a rule, active = well fitted curve in the direction sought with a large enough effect; inconclusive = small, poorly fitted or top-dose-only effect, or another doubt; inactive = no such curve, though single readings can be large; an effect the other way counts as inactive or inconclusive. Potency is the fitted concentration of half-maximal effect.

SMILES	GLP-1R inv ag	HEK293 tox	BRCA1 expr up	GLP-1R agonist
COC(=O)c1ccc(Cl)c(NC(=O)CN2CCN(Cc3ccccc3)CC2)c1	u	-7%	9%	-8%
Cc1ccc2nc(-c3ccccc3)cc(C(=O)N3CCN(c4ccccc4O)CC3)c2c1	10µM*	u	-63%	-7%
c1cc2n(c1)-c1c(ccc3c1OCO3)CNC2c1ccc2c(c1)OCO2 (centres undefined)	8.9µM*	-26%	-25%	0%
O=C(Nc1ccc(Cl)c(C(F)(F)F)c1)NC1CC2CCCC(C1)N2Cc1ccccc1 (centres undefined)	2.5µM*	u	-81%	-6%
CC(C)CC(N)c1csc(NC(=O)C(c2ccccc2)c2ccccc2)n1 (centres undefined)	u	u	-69%	-23%
NC(Cc1ccc(C(F)(F)F)cc1)c1csc(Nc2nncc3ccccc23)n1 (centres undefined)	u	u	-69%	-16%
Cc1ccccc1C(c1ncccc1C)N(C)C(=O)C1CCN(CCOc2ccc(Cl)cc2Cl)CC1 (centres undefined)	u	10µM*	-73%	-11%
O=c1c2cc(NC(=S)NCCCN3CCC(Cc4ccccc4)CC3)ccc2nc2n1CCCCC2	2.2µM*	u	-34%	10%
Cc1ccc(NC(=O)N(Cc2ccc3c(c2)OCO3)C2CCN(Cc3ccccc3)CC2)cc1Cl	13µM*	-25%	x	x
Nc1cccc2c1C(=O)N(C(=O)/C=C/c1ccc(F)cc1)C2=O	u	231%	-85%	-21%
C=CCn1cccc(/C=C/C(=O)c2ccc(C(C)(C)C)cc2)c1=S	13µM*	u	-69%	-21%
Oc1ccc(Cl)cc1Sc1cc(Cl)ccc1O	10µM*	-11%	-81%	4%
O=C(Nc1ccc(Cl)c(C(F)(F)F)c1)c1ccc2c(c1)CCN2S(=O)(=O)c1ccccc1	5µM*	-24%	x	x
CN1CC=C(/C=C/c2ccc(-c3ccccc3)cc2)CC1	u	-1%	8.9µM*	-7%
CN(C)C(=O)Oc1ccc(Cl)c2ccccc12	-25%	-12%	8%	-1%
O=C(c1cc(-c2cccc(Cl)c2)on1)N1CCOCC1	5%	-10%	10µM*	11%
Cc1cccc(NC(=O)Oc2ccc(Cl)c3cccnc23)c1	10µM*	u	-42%	14%
Cc1ccc(NC(=O)N(Cc2ccc3c(c2)OCO3)C2CCN(Cc3ccccc3)CC2)cc1C	u	-1%	x	x
Cc1ccc(C)c(Cn2c(C(=O)O)c(C=O)c3ccccc32)c1	-15%	1%	-26%	0%
Cc1ccc2sc(N(CCCN(C)C)C(=O)CCS(=O)(=O)c3ccccc3)nc2c1C	u	u	-65%	-3%
Cc1ccc(O)c(Cc2cc(C)cc(Cc3cc(C)ccc3O)c2O)c1	u	u	-77%	-1%
COc1ccc(/C(=N/OC(C)=O)c2nccc3cc(OC)c(OC)cc23)cc1OC	58%	-7%	-11%	12%
O=C(Oc1ccc2ccccc2c1Cl)N1CCCC1	u	29%	4.5µM*	0%
O=C(CN1CCCC1=O)Nc1ccccc1	14%	-10%	10%	-12%
CC(Cc1ccccc1)/[N+]([O-])=C\c1ccc(C(F)(F)F)cc1 (centres undefined)	u	7%	10µM*	-2%
SMILES	GLP-1R inv ag	HEK293 tox	BRCA1 expr up	GLP-1R agonist
CSc1ccc(CN2CCC2(C)C(=O)Nc2cccc(NS(C)(=O)=O)c2)cc1 (centres undefined)	u	-10%	-13%	0%
CCOC(=O)C1(c2ccccc2)CCN(CCC(=O)Nc2cccc(Br)c2)CC1	3.2µM*	u	-65%	12%
O=C(NCCN1CCC2(CC1)C(=O)NCN2c1cccc(F)c1)c1ccc2ccccc2c1	7.9µM*	5%	-70%	-5%
CCSc1nnc(NC(=O)c2cccn(Cc3ccccc3Cl)c2=O)s1	1%	-18%	16%	2%
CCOc1ccc(/C=C/c2nc(C#N)c(NCc3ccccc3)o2)cc1	u	-31%	x	x
O=C(NCCc1ccc(F)cc1)C(=O)NCC(c1cccs1)S(=O)(=O)c1ccc(Cl)cc1 (centres undefined)	u	-4%	x	x
O=C1CC(NC(=O)C(F)(F)F)=NN1c1ccccc1	2.5µM*	u	-4%	-9%
C#C[C@]1(OC(=O)CCCCCC)CC[C@H]2C3CCC4=CC(=O)CC[C@@H]4[C@H]3CC[C@@]21C (some centres undefined)	x	x	x	-4%
CC(=O)OC1CC(OC2C(O)CC(OC3C(O)CC(O[C@H]4CC[C@]5(C)C6CC[C@]7(C)[C@@H](C8=CC(=O)OC8)[C@@H](O)C[C@]7(O)[C@@H]6CC[C@@H]5C4)OC3C)OC2C)OC(C)C1OC1OC(CO)C(O)C(O)C1O (some centres undefined)	x	x	x	-11%
Cc1cccc2sc(NNC(=O)c3cc(-c4cccs4)nc4ccccc34)nc12	u	u	-78%	-8%
CC(C)[C@@]1(NC(=O)[C@H]2C[C@H]3c4cccc5[nH]cc(c45)C[C@@H]3N(C)C2)O[C@]2(O)[C@H]3CCCN3C(=O)CN2C1=O (tested in a mixture with another compound)	x	x	x	4%
CCOC(=O)c1ccc(N2Cc3ccccc3C2=NC(=O)c2cccc([N+](=O)[O-])c2)cc1	32%	-4%	5µM*	15%
Cc1cccc(Nc2nc(N)c([N+](=O)[O-])c(NCc3ccccc3)n2)c1	u	u	-66%	u
O=C1CC(c2cccnc2)=NN1c1ccccc1	8%	-6%	0%	6%
CC1CCC(C(C)C)C(OC(=O)Cn2c(-c3ccccc3)[n+](C)c3ccccc32)C1 (centres undefined)	u	8.9µM*	-86%	-3%
CNC(=O)c1cccn(Cc2cccc(C(F)(F)F)c2)c1=O	4%	-2%	-56%	-1%
Clc1cccc(Cl)c1Cn1nnc(N2CCCC2)n1	u	-5%	11µM*	24%
CN(C)C(Cc1ccccc1)C(=O)c1c[nH]c2ccccc12 (centres undefined)	13µM*	1%	19%	-5%
Cc1ccc(-c2nc3ccccc3c(=O)n2-c2ccccn2)cc1	-10%	-8%	-44%	5%
O=C(CN1CCN(C(=O)CNC(=O)c2ccc(-c3ccccc3)cc2)CC1)Nc1ccccc1Cl	10µM*	-29%	-47%	-1%
Cc1cccc(Nc2nc(NCc3ccco3)c3ccccc3n2)c1	2.2µM*	u	-50%	-12%
CC(Oc1ccc(F)cc1)C(=O)N(CCC1=CCCCC1)c1c(N)n(Cc2ccccc2)c(=O)[nH]c1=O (centres undefined)	11µM*	u	-42%	-11%
CCC(C)Nc1ccc(NC(C)CC)cc1 (centres undefined)	u	u	-18%	-8%
O=C(C1CC(c2ccc(Cl)c(Cl)c2)=NO1)N1CCC2(CC1)OCCO2 (centres undefined)	13%	u	8.9µM*	0%
